For five compounds, composite z-score and z-score results are on record in PubChem BioAssay.

The test system of test [1] is Plasmodium falciparum Sir2 (PF13_0152, Sir2A). Briefly: Plasmodium falciparum Sir2A binding compounds – biochemical, small-molecule microarray, 635 nm fluorescence, primary screen (AID 1098).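 Further: score merges spot fluorescence intensity with its signal-to-noise ratio.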 As to conditions: fluorescence 635 nm, higher = more signal.
Test [2] in a line: probe aDKK1 binding to arrayed compounds – biochemical, biotinylated probe, 635/667 nm fluorescence, primary screen (AID 1099).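 Further: score merges 667nm spot fluorescence with signal to noise across triplicate slides.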 Conditions: small-molecule microarray, higher = more signal.
Test [3] can be described thus: probe aCHRDL2 binding to arrayed compounds – biochemical, biotinylated probe, 635/667 nm fluorescence, primary screen (AID 1100). As to conditions: small-molecule microarray, higher = more signal.
Test [4] can be described thus: change in splice reporter luminescence, either direction, cell-based, HEK293, spliceosome inhibition project, primary screen (AID 1101).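 Further: HEK293 cells carrying a splicing-competent luciferase reporter gene; test concentration not given here.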 Conditions: HEK293 splicing luciferase reporter, 24 h, higher = more signal, called active from +8 up or from −8 down. In general terms: In a reporter assay the amount or activity of a reporter protein is the signal.
Test [5] deals with Fibroblast growth factor 10 (Homo sapiens) (UniProt O15520). Put plainly: compounds binding fibroblast growth factor 10 – biochemical, small-molecule microarray, 635 nm fluorescence, primary screen (AID 1102). As to conditions: FGF10 binding, fluorescence 635 nm, higher = more signal.
Chain of Fibroblast growth factor 10 (Homo sapiens) (O15520 whole entry, looked up): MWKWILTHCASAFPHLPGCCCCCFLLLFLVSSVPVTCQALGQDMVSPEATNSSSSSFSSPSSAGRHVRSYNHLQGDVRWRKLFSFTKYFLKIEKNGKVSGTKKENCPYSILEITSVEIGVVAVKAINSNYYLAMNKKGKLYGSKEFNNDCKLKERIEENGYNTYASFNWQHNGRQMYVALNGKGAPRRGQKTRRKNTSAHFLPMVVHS
Test [6] concerns glycogen synthase kinase-3 (GSK3A per assay name; protocol says GSK3B). Put plainly: compounds binding glycogen synthase kinase-3 – biochemical, small-molecule microarray, 635 nm fluorescence, GSK3A, primary screen (AID 1103). Further: the record names both GSK3A and GSK3B. As to conditions: fluorescence 635 nm, higher = more signal.
Test [7] concerns the target Epidermal growth factor receptor (Homo sapiens) (UniProt P00533). Briefly: compounds binding epidermal growth factor receptor – biochemical, small-molecule microarray, 635 nm fluorescence, primary screen (AID 1104).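 Further: score merges 667 nm emission intensity with spot signal to noise over triplicate slides.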 Conditions: EGFR binding, higher = more signal.
Test [8] has as its target Follistatin-related protein 3 (Homo sapiens) (UniProt O95633). Briefly: compounds binding follistatin-related protein 3 – biochemical, small-molecule microarray, 635 nm fluorescence, primary screen (AID 1105).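 Further: score merges emission near 667 nm and signal to noise per printed spot across three slides.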 As to conditions: FSTL3 binding, higher = more signal.
Test [9] concerns the target Dickkopf-related protein 1 (Homo sapiens) (UniProt O94907). Put plainly: small molecules binding DKK1 protein – biochemical, small-molecule microarray, 635 nm fluorescence scan, primary screen (AID 1106).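 Further: score merges emission near 667 nm with signal to noise over three replicate slides.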 As to conditions: higher = more signal.
In test [10] the test system is Inhibin beta A chain (activin A). Put plainly: small molecules binding activin A – biochemical, small-molecule microarray, 635 nm fluorescence scan, primary screen (AID 1107).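 Further: mouse activin A protein probed at 4.33 µg/mL on printed slides; score merges bound-protein fluorescence near 667 nm with spot signal-to-noise.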 Conditions: INHBA, higher = more signal.
The subject of test [11] is Human papillomavirus type 1a protein E7 (residues 44-93). Put plainly: small molecules binding HPV E7 44-93 – biochemical, small-molecule microarray, residues 44-93, 635 nm fluorescence, primary screen (AID 1108).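 Further: E7 fragment applied at 1 µg/mL in TBST for 1 h at 4 C; score combines spot fluorescence with its signal to noise ratio.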 As to conditions: fluorescence 635 nm, higher = more signal.
Test [12] in a line: hepatitis C replication reporter changes, two-sided – Huh7 cells, luciferase reporter, HCV replication inhibitor project, primary screen (AID 1109).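 Further: huh7 hepatoma cells harbouring a luciferase neomycin HCV replicon reporter; luciferase luminescence as measure of HCV replicon replication; test concentration not given here.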 As to conditions: Huh7 HCV replicon luciferase reporter, 48 h; higher = more signal.
The target of test [13] is Left-right determination factor 2 (Homo sapiens) (UniProt O00292). Briefly: small molecules binding LEFTY2 protein – biochemical, small-molecule microarray, 635 nm fluorescence scan, primary screen (AID 1110). Conditions: higher = more signal.
Chain of Left-right determination factor 2 (Homo sapiens) (O00292 whole entry, looked up): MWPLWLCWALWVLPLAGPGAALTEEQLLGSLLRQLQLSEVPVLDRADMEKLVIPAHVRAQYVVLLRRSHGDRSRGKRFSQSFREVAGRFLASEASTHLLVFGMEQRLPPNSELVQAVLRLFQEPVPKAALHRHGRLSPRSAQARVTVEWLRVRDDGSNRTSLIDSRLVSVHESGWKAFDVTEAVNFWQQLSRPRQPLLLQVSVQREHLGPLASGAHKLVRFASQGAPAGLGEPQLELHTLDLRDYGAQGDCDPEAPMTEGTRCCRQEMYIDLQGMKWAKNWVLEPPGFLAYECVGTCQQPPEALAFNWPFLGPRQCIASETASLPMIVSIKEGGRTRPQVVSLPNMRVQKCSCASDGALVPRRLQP
For test [14], the target named is Calmodulin-1 (Homo sapiens) (UniProt P0DP23). Put plainly: small molecules binding calmodulin-1 with EGTA – biochemical, small-molecule microarray, Cy5-labelled CALM1, profiling panel (AID 1111).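 Further: labelled calmodulin applied in Tris saline Tween buffer holding calcium plus EGTA and DTT.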 As to conditions: Cy5-CALM1 binding fluorescence, higher = more signal.
Test [15] shares this target. Put plainly: small molecules binding Ca-loaded calmodulin-1 – biochemical, small-molecule microarray, Cy5-labelled CALM1, plus calcium, artefact control for SMM control-protein annotation, profiling panel (AID 1112).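 Further: score merges spot fluorescence with signal to noise from triplicate slides.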 As to conditions: Cy5-CALM1 binding fluorescence, higher = more signal.
Test [16] can be described thus: probe aWnt5a binding to arrayed compounds – biochemical, biotinylated probe, 635/667 nm fluorescence, primary screen (AID 1113).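 Further: score merges 667 nm fluorescence intensity with signal-to-noise per printed feature.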 As to conditions: small-molecule microarray, higher = more signal.
A short description of test [17]: probe aShh binding to arrayed compounds – biochemical, biotinylated probe, 635/667 nm fluorescence, primary screen (AID 1114).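 Further: probe is biotin-labelled aShh protein from a stem cell growth factor screen; measures binding of labelled protein to compounds printed on the slide; score merges feature fluorescence at 667 nm with signal-to-noise.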 Conditions: small-molecule microarray, higher = more signal.
The nature of test [18]: probe aNog binding to arrayed compounds – biochemical, biotinylated probe, 635/667 nm fluorescence, primary screen (AID 1115).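 Further: probe is biotinylated aNog protein used at 0.15 µg/mL for 1 h at 4 C; z-score combines 667 nm fluorescence of each spot with its signal to noise.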 As to conditions: small-molecule microarray, higher = more signal.
Test [19] addresses Torsin-1A-interacting protein 1 (Homo sapiens) (UniProt Q5JTV8). Put plainly: compound microarray binding of lysate hLAP1 – cell lysate, small-molecule microarray, COS7 lysate, 635/667 nm fluorescence, primary screen (AID 1116). Conditions: 635 nm fluorescence, higher = more signal.
Test [20] deals with Alpha-bungarotoxin (Bungarus multicinctus) (UniProt P60615). Briefly: compounds binding labelled alpha-BTX control protein – biochemical, small-molecule microarray, Alexa647 label, 635/667 nm fluorescence, artefact control for SMM control protein annotation, profiling panel (AID 1117). As to conditions: alpha-BTX-A647 binding fluorescence, higher = more signal.
Chain of Alpha-bungarotoxin (Bungarus multicinctus) (P60615 whole entry, looked up): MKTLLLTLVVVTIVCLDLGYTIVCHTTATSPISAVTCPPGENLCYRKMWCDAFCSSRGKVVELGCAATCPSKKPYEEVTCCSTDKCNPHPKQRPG

SMILES strings stand for the structures. Active and inactive are the calls of the source.

Chain of Torsin-1A-interacting protein 1 (Homo sapiens) (Q5JTV8 whole entry, looked up): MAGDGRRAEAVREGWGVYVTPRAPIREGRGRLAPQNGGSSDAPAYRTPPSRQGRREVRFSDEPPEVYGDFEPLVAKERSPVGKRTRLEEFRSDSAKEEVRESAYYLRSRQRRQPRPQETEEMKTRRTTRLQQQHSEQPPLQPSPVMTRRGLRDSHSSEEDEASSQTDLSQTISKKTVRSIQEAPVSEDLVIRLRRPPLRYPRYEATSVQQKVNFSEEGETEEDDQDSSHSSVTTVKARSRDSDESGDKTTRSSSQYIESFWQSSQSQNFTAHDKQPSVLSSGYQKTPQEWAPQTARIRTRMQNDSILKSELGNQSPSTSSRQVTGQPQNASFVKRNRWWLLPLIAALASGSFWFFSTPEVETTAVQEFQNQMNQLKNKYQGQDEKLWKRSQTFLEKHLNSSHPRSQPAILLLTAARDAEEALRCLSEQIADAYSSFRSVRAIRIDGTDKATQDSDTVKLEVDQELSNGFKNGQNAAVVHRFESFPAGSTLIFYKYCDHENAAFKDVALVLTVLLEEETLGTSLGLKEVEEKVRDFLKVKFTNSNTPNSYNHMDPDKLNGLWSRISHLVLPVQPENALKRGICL
Chain of Follistatin-related protein 3 (Homo sapiens) (O95633 whole entry, looked up): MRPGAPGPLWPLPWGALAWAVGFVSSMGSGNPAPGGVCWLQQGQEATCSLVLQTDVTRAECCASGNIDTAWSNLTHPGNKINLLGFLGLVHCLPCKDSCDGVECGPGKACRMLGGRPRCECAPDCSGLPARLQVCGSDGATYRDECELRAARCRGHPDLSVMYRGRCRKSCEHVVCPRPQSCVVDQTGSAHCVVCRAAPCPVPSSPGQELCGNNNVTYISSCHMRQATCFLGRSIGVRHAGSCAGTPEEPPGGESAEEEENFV
Chain of Epidermal growth factor receptor (Homo sapiens) (P00533 whole entry, looked up): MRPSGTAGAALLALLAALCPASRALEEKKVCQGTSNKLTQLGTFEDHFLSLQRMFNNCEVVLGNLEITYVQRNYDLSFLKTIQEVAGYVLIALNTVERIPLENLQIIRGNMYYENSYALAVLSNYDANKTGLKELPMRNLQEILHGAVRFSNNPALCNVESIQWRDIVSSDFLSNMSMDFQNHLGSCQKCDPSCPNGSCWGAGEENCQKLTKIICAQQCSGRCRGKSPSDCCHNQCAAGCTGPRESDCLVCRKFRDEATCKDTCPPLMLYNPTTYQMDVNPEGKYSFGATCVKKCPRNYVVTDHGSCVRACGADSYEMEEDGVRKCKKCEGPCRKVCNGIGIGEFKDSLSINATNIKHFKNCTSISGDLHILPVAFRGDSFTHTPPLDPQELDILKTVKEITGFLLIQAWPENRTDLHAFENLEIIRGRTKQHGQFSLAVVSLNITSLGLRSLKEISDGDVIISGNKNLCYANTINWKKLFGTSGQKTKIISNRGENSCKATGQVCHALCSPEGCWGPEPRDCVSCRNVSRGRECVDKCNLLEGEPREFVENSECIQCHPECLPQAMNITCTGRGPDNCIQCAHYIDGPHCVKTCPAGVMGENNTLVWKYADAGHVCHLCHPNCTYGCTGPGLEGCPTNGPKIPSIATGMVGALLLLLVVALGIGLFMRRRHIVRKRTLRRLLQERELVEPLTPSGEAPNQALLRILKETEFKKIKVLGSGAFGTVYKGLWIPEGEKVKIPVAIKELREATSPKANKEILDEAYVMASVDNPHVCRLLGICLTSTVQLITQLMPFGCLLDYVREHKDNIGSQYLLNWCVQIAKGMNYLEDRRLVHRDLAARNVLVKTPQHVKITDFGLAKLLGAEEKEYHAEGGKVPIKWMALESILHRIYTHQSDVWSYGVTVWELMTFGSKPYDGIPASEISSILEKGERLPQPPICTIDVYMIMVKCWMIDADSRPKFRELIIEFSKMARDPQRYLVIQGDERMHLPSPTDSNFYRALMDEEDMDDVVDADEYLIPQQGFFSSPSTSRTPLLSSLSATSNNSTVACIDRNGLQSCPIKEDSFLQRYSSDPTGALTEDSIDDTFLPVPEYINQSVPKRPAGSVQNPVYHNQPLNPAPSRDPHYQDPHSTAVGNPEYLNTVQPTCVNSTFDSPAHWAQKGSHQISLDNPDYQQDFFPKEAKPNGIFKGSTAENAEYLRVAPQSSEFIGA
Chain of Dickkopf-related protein 1 (Homo sapiens) (O94907 whole entry, looked up): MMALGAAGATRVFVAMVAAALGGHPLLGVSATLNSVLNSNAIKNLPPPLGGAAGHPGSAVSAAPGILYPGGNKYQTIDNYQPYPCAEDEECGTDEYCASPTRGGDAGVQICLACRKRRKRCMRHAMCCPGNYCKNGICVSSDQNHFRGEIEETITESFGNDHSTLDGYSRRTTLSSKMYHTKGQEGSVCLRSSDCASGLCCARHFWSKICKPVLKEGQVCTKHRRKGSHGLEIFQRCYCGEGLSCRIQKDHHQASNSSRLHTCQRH

For `[N-]=[N+]=NCc1ccccc1C[C@]1(C(=O)O)N=C(c2ccc(OCCCO)cc2)O[C@H]1c1ccccc1N=[N+]=[N-]`, the composite z-score in [1] turned out to be 1.17; in test [2] it was 0.621; in test [3], 0.435; in test [5] it was 1.12; in test [6], 1.16; in test [7], 0.386. Besides, the composite z-score turned out to be 0.737 in test [8]; 0.0572 in test [9]; 0.303 in test [10]; 1.18 in test [11]; 0.11 in test [13]; 1.23 in test [14]. For the same compound, the composite z-score in test [15] was determined as 0.0606; in test [16] it was 0.0919; in [17], 0.0639; in test [18] it was 1.59; in [19], 1.46; in [20], 1.76. Besides, the z-score is -3.66 (inactive) in test [4] and -1.11 in test [12].
Take `COc1ccc([Si](C)(C)[C@H]2[C@H](CC(=O)N3Cc4ccccc4C[C@H]3CO)O[C@@]3(C(=O)N(Cc4ccc(N5CCC5=O)cc4)c4ccccc43)[C@@H]2C)cc1`: the composite z-score in test [1] was 1.21; in [2], -0.283; in [3], 0.51; in test [5] it was 1.15; in test [6] it was 0.972; in test [7] it was 1.11. In addition, the composite z-score in test [8] amounted to 1.44; in test [9], 1; in [10] it was 1.28; in [11], 1.37; in test [13], 1.22; in [14] it was 1.02. Moreover, the composite z-score in test [15] is -0.89; in test [16], 0.0158; in [17], -0.144; in test [18] it was 1.65; in test [19], 1.45; in test [20], 0.548. Besides, the z-score in test [4] is -0.315 (inactive); in test [12], -3.99.
Consider `O=C1O[C@@H](c2ccccc2)[C@@H](c2ccccc2)N2[C@@H](c3ccc(OCCO)cc3)[C@]3(C(=O)Nc4ccccc43)[C@@H](C(=O)NC[C@H](O)c3ccccc3)[C@H]12`, for which the composite z-score in test [1] is 1.17; in test [2], 0.189; in test [3] it was 0.2; in test [5], 0.55; in [6], 0.445; in test [7] it was 0.566. For the same compound, the composite z-score was 0.33 in [8]; 0.334 in test [9]; 0.632 in test [10]; 1.28 in test [11]; 1.04 in test [13]; 0.158 in [14]. Further, the composite z-score in test [15] was 0.0233; in test [16], -0.0768; in test [17], -0.2; in test [18], 0.0597; in test [19], 1.3; in test [20] it was 0.362. Moreover, the results for the z-score in [4] and in [12] were -0.203 (inactive) and -2.1, respectively.
As to `C[C@@H]1ON(c2cccc(C(=O)OC(C)(C)C)c2)[C@H](c2ccc(Br)cc2)[C@H]1C(=O)N1C(=O)OC[C@H]1Cc1ccccc1`, the composite z-score in test [1] was 0.801; in test [2], -0.155; in [3], -0.319; in test [5] it was 1.15; in test [6], 0.962; in test [7], 0.51. For the same compound, the composite z-score in test [8] is 1.03; in test [9], 0.693; in test [10], 0.272; in [11] it was 1.16; in test [13], 0.552; in [14] it was 0.702. Besides, the composite z-score in test [15] was -0.367; in test [16], 0.667; in test [17] it was 0.0756; in test [18] it was 1.09; in test [19], 2.7; in test [20], 0.518. The figures for the z-score in test [4] and in [12] were -0.0916 (inactive) and -1, respectively.
Consider `CN1C(=O)C2C=CC(C(O)Cc3ccccc3)N(Nc3ccccc3)C2C1=O` (stereo not given), for which the composite z-score in test [1] is 0.36; in [2], 0.645; in [3], 0.898; in [5], 0.235; in test [6], -0.442; in [7], -0.389. The composite z-score in [8] is -0.0978; in [9], -0.549; in test [10], 0.437; in test [11] it was 0.343; in test [13] it was -0.244; in test [14], 1.08. The composite z-score in [15] is 0.85; in [16], -0.0738; in [17], -0.153; in test [18], 0.338; in test [19], 0.439; in test [20], 0.428. In addition, the z-score in [4] is -0.00929 (inactive); in test [12], -0.12.
